# Target: Shiga toxin 2 (Escherichia coli O157:H7) (UniProt P09385+P09386)
# Assay: E. coli 0.157:H7 Shiga Toxin SOP - stx2 screening assay
# Type: functional
# Set-up: scale not given: direction of the effect not stated beside the values
# Conditions: 30 µM
row,SMILES,Percent Effect [%]
1,Cc1nn(C)cc1CN1CCC(C2Nc3ccccc3S(=O)(=O)N2)CC1 (centres undefined),14.6
2,Cc1cccn2c(=O)cc(CN3CCCCC3Cn3cncn3)nc12 (centres undefined),-18.4
3,Cc1ccc([C@]2(O)CC[C@H]3CN(Cc4cccc(Cl)c4Cl)C[C@H]32)nc1,6.78
4,COc1cc(CN(C)C(=O)Cc2c(C)nn(C)c2C)ccc1OC(F)F,-4.8
5,CCc1nc(CN2CCCN(C(=O)C(C)COC)CC2)cs1 (centres undefined),-63.3
6,Cc1noc(C)c1CNC(=O)N1CCC(CO)CC1,-4.58
7,c1ccc(-c2nc(CN3CCCC3Cn3cncn3)cs2)cc1 (centres undefined),5.25
8,Cc1nc(CN2C[C@@H]3CN(C(=O)c4ccnnc4)C[C@@H]3C2=O)cs1,-1.02
9,c1ccc2cc(OCCN3CCOC(Cn4cncn4)C3)ccc2c1 (centres undefined),-29.2
10,Cc1cccc(CNC2CCCc3c2cnn3C)c1 (centres undefined),-9.23
11,CCN(CC)C(=O)c1nnn(-c2ccc(C)cc2)c1C1CC1,-1.32
12,COC(=O)C1CCN(C(=O)c2ccc(C)c(NS(C)(=O)=O)c2)CC1,-2.45
13,CN(C)C(C(=O)N1CCC(N2CCSCC2)CC1)c1ccccc1F (centres undefined),-3.63
14,COc1ccc(CN2C[C@@H]3OCCN(CC4CCCO4)[C@@H]3C2)cc1 (some centres undefined),-4.29
15,CC(C)(C)OC(=O)N1CCCC[C@H]1C(=O)NCc1nccs1,-16.6
16,CC(C)c1noc(CCC(=O)NC(C)c2nnc3n2CCCCC3)n1 (centres undefined),-13.7
17,CN1CCN(Cc2cnc3n2CCN(Cc2cccs2)C3)CC1,-18.8
18,O=C(C1CC1)N1CCCC1C1CCN(Cc2ccccc2)CC1 (centres undefined),-13.2
19,CC(=O)Nc1nc(C(=O)N2CCCC(c3cc(C)[nH]n3)C2)cs1 (centres undefined),-12.2
